# Screens: PubChem, National Center for Advancing Translational Sciences (NCATS)
# TGFb inhibitor: inhibitors of TGF-b signaling; HepG2 CAGA-GFP TGF-b/SMAD3 reporter, GFP fluorescence, 18 h; TGF-beta stimulated, 500 pg/mL final; Potency, µM (doses to about 46.1 µM), inactives show at the highest dose activity, negative = inhibition, hits mostly inhibitors; actives 1.2% (n = 410,000); also: potency is read from the fitted curve at half-maximal effect; % is scaled to controls: 0 for no effect and ±100 for the full control effect; nearly all actives have a fitted effect of over 65% in size
#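 TGF-beta reporter screen: HEPG2 CAGA-GFP, 1% FBS, 500 pg/mL TGF-beta final, 18 h; per-cell GFP summed per well; curves fitted and categorized by class.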
# TDP1 inh: inhibitors of human tyrosyl-DNA phosphodiesterase TDP1; Potency, µM (top dose mostly 130 µM), for inactives: top-dose activity change, negative = inhibition, most hits filed as inhibitors; recombinant TDP1, AlphaScreen DNA substrate cleavage; actives 0.28% (n = 350,000); AID 485290; also: potency is read from the fitted curve at half-maximal effect; % is scaled to controls: 0 for no effect and ±100 for the full control effect; nearly all actives have a fitted effect of over 40% in size
# Target sequence (Q9NUW8 whole entry, looked up): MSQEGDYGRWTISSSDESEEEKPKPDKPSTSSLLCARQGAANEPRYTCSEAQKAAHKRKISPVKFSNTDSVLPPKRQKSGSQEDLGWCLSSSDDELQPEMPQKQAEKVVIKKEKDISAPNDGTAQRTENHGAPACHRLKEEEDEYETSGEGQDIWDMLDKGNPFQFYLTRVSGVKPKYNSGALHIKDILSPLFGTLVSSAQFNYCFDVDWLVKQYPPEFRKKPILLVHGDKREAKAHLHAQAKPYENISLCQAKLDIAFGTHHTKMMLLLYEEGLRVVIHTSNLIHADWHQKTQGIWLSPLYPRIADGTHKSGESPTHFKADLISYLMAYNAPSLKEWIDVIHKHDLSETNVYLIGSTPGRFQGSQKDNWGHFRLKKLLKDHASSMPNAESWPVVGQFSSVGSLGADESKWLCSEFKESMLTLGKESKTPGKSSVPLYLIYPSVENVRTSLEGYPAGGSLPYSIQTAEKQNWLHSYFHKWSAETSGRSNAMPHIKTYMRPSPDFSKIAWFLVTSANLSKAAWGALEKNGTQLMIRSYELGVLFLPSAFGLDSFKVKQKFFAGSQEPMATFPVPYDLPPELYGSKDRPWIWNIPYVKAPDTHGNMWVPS
#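 Recombinant human Tdp1 (E. coli-expressed, 1 nM final) preincubated with compounds 15 min at room temperature, then 5'-biotin/3'-phosphotyrosine-FITC DNA substrate (15 nM final) added for 5 min. AlphaScreen beads (10 ug/ml final) added 10 min; cleavage lowers signal.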
# TDP1 cell noCPT: qHTS for Inhibitors of human tyrosyl-DNA phosphodiesterase 1 (TDP1): qHTS in cells in absence of CPT | DT40 Tdp1-/- hTDP1 cells, no CPT, ATP luminescence, 48 h | AID 686978, 2013 | Potency, µM (top dose mostly 46.2 µM), for inactives: at the top dose activity change, negative = growth inhibition, actives largely listed as inhibitors | actives 15% (n = 420,000); also: potency is read from the fitted curve at half-maximal effect; % is scaled to controls: 0 for no effect and ±100 for the full control effect; nearly all actives have a fitted effect of over 55% in size
#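 Growth kinetics read by CellTiter-Glo luminescence after ≥48 hr at 37 °C. Cells: DT40 Tdp1-/- stably carrying human TDP1, 400 per well, compound exposure in the absence of CPT (DMSO vehicle).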
# TDP1 cell CPT: growth inhibition of DT40 Tdp1-/-;hTDP1 cells with camptothecin (screen for TDP1 inhibitors); chicken DT40 Tdp1-/-;hTDP1 cells + 20 nM CPT, ATP luminescence, 48 h; Potency, µM (top dose mostly 46.2 µM), for the others: top-dose activity change, negative = growth inhibition, usual class: inhibitors; actives 12% (n = 420,000); also: potency is read from the fitted curve at half-maximal effect; % is scaled to controls: 0 for no effect and ±100 for the full control effect; nearly all actives have a fitted effect of over 55% in size
#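 Cell growth measured by CellTiter-Glo luminescence after a minimum 48 h, 37 C compound exposure with 20 nM CPT in Tdp1-knockout DT40 cells stably expressing hTDP1, seeded 400/well; qHTS titration format.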
# HepG2 viability: HepG2 cytotoxicity, counter-screen for TGF-b inhibitors; HepG2 CAGA-GFP viability, ATP luminescence, 18 h; Potency, µM (series often up to 46.1 µM), without a hit: at the highest dose activity change, negative = cytotoxicity, actives largely listed as cytotoxic; actives 0.76% (n = 410,000); AID 588856; also: potency is read from the fitted curve at half-maximal effect
#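 CellTiter-Glo luminescence gave cytotoxicity after 18 hours at 37 degrees C. The cells were HepG2 CAGA-GFP in 1% FBS DMEM, stimulated with 500 pg/mL TGF-beta after compound addition. %Activity was normalised to no-cell wells (complete cell-killing) and DMSO (no toxicity), and curves were fitted and classified.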
# IL1B secr inh: blocks inflammasome-driven IL-1 beta release; activity change, % at 57.5 µM; THP-1 LPS/ATP IL-1B secretion, AlphaLISA, 16 h; stronger effect = lower value; AID 743279; actives 4.7% (n = 360,000); in the data active = activity change below about -50%; inconclusive = mostly about -30% to -49%; also: % is scaled to controls: 0 for no effect and ±100 for the full control effect
#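 Secreted IL-1B measured by AlphaLISA bead assay after 16 h compound exposure of THP-1 cells; compounds (final up to 57.5 uM) added 1 h before LPS (250 ng/mL) and ATP (1.25 mM) stimulation; lower signal means less secretion.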
# Active calls of the source: *; ? = inconclusive; / = no result shown; [ ] = dose if it differs, or a comment. Compounds with a hit are over-represented: about 18% of the library has one in this group of screens. Unless noted, calls follow the shape of the dose curve; as a rule, active = well fitted curve in the direction sought with a large enough effect; inconclusive = small, poorly fitted or top-dose-only effect, or another doubt; inactive = no such curve, though single readings can be large; an effect the other way counts as inactive or inconclusive.
SMILES,TGFb inhibitor,TDP1 inh,TDP1 cell noCPT,TDP1 cell CPT,HepG2 viability,IL1B secr inh
O=C(N/N=C/c1ccncc1)c1ccccc1[N+](=O)[O-],6.7%,4.9%,-9.6%,4.8%,7.2%,-6.1
O=C(NCCN1CCC(n2c(=O)[nH]c3ccccc32)CC1)c1cccc(Cl)c1,/,/,?,16.4µM*,/,?
Cc1ncc2c(c1CNC(=O)/C=C/c1cccs1)CCN(C(=O)C1CC(=O)OC13CCCCC3)C2 (configuration not stated),/,/,-9.4%,8.3%[9.04 µM],/,/
COc1ccc(CCNc2c(C=O)c(=O)[nH]c3ccccc23)cc1OC,-6.8%,/,0.5%,-5.1%,-5.0%,6.5
C/C(=N\Nc1ncc(Cl)cc1Cl)c1ccccn1,89.1%,7.7%,0.0259µM*,18.4µM*,-40.7%,0.0
CN(C)c1cccc(C(=O)NNC(=O)C23CC4CC(CC(C4)C2)C3)c1,8.6%,3.5%,-8.1%,-5.0%,3.3%,4.1
CCCN(CC(=O)Nc1ccccc1C)C(=O)c1ccc(COc2ccccc2)cc1,-8.5%,0.1%,?,23.1µM*,-15.9%,-4.7
Cc1nn(Cc2ccc(Cl)cc2Cl)c(C)c1NC(=O)CCl,?,2.5%,13µM*,14.6µM*,-73.5%,-100.6*
O=C(N[C@@H]1C/C=C\C[C@@H](CC(=O)N(CCO)Cc2ccccc2)C(=O)NCCOC1=O)OCC1c2ccccc2-c2ccccc21,-0.9%,-2.2%,9.2µM*,16.4µM*,-5.7%,16.6
CCOC(=O)N1CCN(S(=O)(=O)c2ccc(C)cc2)C1c1ccc(OC)cc1 (configuration not stated),11.2%,1.0%,?,?,-19.0%,2.7
O=C(CN1CCCCC1)N1CCc2ccccc21,6.1%,0.8%,-0.5%,-2.9%,0.9%,-1.7
CC(=O)Nc1nnc(CCS(=O)(=O)c2ccc(Cl)cc2)s1,-2.9%,1.8%,-5.8%,21.9%,-1.5%,0.0
CN1c2ccccc2N(C)C1(C)c1cccc2ccccc12,?,2.7%,3.26µM*,5.8µM*,-25.8%,40.5
CCOc1ccc(NC(=O)C2CCN(S(=O)(=O)c3ccc4c(c3)C(C)(C)C(=O)N4C)CC2)cc1,6.9%,/,-20.4%,4.3%,1.1%,15.5
COc1ccc(NC(=O)COCc2cc(-c3ccc4c(c3)OCO4)on2)cc1,-2.7%,0.0%,-29.8%,-25.8%,1.2%,/
CCc1nnc(NC(=O)CCN(c2cc(C)cc(C)c2)S(=O)(=O)c2ccc(Cl)cc2)s1,-13.1%,0.0%,18.4µM*,?,-2.0%,89.3
CCOC(=O)N1CCN(Cc2nc3c(c(=O)n(C)c(=O)n3C)n2Cc2cccc(C)c2)CC1,38.7%,6.1%,?,-34.8%,3.1%,28.7
CCCn1nc(C(=O)NNC(=O)CCCOc2ccc(C)cc2)c2ccccc2c1=O,0.0%,-5.0%,-11.4%,-12.7%,-28.1%,-6.2
O=C(NCc1ccccn1)C1CC(c2ccc(F)cc2)=NO1 (configuration not stated),-2.2%,0.5%,-5.1%,-13.1%,-1.7%,7.7
CN(C)CCNC(=O)C1Cc2c(-c3ccccc3Oc3ccccc3)ccnc2O1 (configuration not stated),44.3%,/,18.4µM*,29.1µM*,-31.7%,-21.6
CCC(=O)N1c2ccc(S(=O)(=O)NC3CCCCC3)cc2CC1C (configuration not stated),-13.5%,3.6%,?,20.6µM*,-15.1%,27.5
Cc1ccc2c(c1)N(C(=O)CCC(=O)NC1CCC(C)CC1)CCO2 (configuration not stated),1.8%,/,?,?,-0.4%,-12.3
Cc1cc(=O)[nH]c2c1cnn2Cc1ccccc1,-7.0%,6.8%,-6.6%,?,11.5%,22.9
Cc1ccc(NC(=O)C(C)N2CCN(C)CC2)cc1S(=O)(=O)N1CCOCC1 (configuration not stated),-19.2%,0.8%,8.6%,-2.0%,-9.5%,6.5
O=C(NCc1ccco1)C12CN(Cc3ccccc3)CC1C(c1cccc([N+](=O)[O-])c1)=NO2 (configuration not stated),?,9.9%,18.4µM*,?,-25.8%,-25.0
SMILES,TGFb inhibitor,TDP1 inh,TDP1 cell noCPT,TDP1 cell CPT,HepG2 viability,IL1B secr inh
O=C(NCC(c1cccs1)N1CCOCC1)c1ccccc1NS(=O)(=O)c1ccc(Br)cc1 (configuration not stated),?,4.3%,14.6µM*,?,-90.5%,-8.6
CC(C)(C)[C@H]1COC(=O)[C@H](Cc2ccc(F)cc2)CC/C=C/C[C@@H](CC(=O)N[C@H](CO)Cc2ccccc2)C(=O)N1,?,0.0%,20.6µM*,?,-21.5%,12.3
COc1ccccc1NC(=O)C1=C(C)NC2=C(C(=O)CC(c3ccc(OC)c(OC)c3)C2)C1c1coc2ccccc2c1=O (configuration not stated),-11.8%,5.3%,?,?,3.8%,-23.5
Nc1cnn(Cc2ccccc2F)c1,?,6.0%,20.6µM*,?,-41.8%,15.6
Fc1ccccc1/C=N/Nc1ncnc2nc[nH]c12,-44.7%,1.3%,-26.0%,-6.4%,-13.0%,69.5
Cc1cccc2cc3c(NC(=O)c4ccccn4)nn(C)c3nc12,12.4%,1.0%,9.2µM*,?,-6.8%,36.8
Cc1ccccc1C(=O)Nc1cccc(C(=O)OCc2cc(=O)n3c4c(sc3n2)CCCC4)c1,0.4%,6.2%,?,?,-1.8%,/
C=C(C)C(=O)OCCCCCCCCCC,/,5.9%,/,/,/,/
CN(C)c1ccc(C(=O)/C=C/c2ccccc2)cc1,-3.5%,2.6%,?,20.6µM*,-23.4%,-101.8*
C=CCOc1nc2c(c(=O)n(C)c(=O)n2C)n1Cc1ccc(Cl)cc1,-13.7%,-1.8%,14.6µM*,16.4µM*,-33.6%,-12.3
CCn1cc(S(=O)(=O)c2ccc(Cl)cc2)c(=O)c2cc(F)c(N3CCOCC3)cc21,0.5%,6.2%,16.4µM*,25.9µM*,9.5%,/
CN(C)c1ncc2ncc(=O)n(CCc3ccccc3)c2n1,/,/,25.9µM*,20.6µM*,/,/
